Hits are enriched below; roughly 21% of the tested compounds scored in any of these assays.
Pf growth 96h – Primary qHTS for delayed death inhibitors of the malarial parasite plastid, 96 hour incubation. P. falciparum luciferase reporter growth, 96 h. Potency, µM (titrated, usually from 28.7 µM), without a hit: top-dose activity change, negative = inhibition, hits mostly inhibitors. hit rate 6.9% among 320,000. AID 504834, 2011; note: potency is the fitted concentration of half-maximal effect; % is set by controls: 0 for no effect and ±100 for the full control effect
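Two parasite generations (96 h, 37 C, 5% CO2) of compound exposure in infected erythrocytes (0.05% parasitemia, 2% hematocrit). Luciferase-reporter P. falciparum; decreased luminescence indicates inhibited growth, aimed at apicoplast-acting delayed death.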
Pf growth 48h – Primary qHTS for delayed death inhibitors of the malarial parasite plastid, 48 hour incubation. P. falciparum luciferase growth in erythrocytes, 48 h. Potency, µM (top dose mostly 28.7 µM), without a hit: at the highest dose activity change, negative = inhibition, most hits filed as inhibitors. hit rate 5.9% among 310,000; note: potency is the fitted concentration of half-maximal effect; % is set by controls: 0 for no effect and ±100 for the full control effect
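Compounds are pin-transferred into medium, infected erythrocytes (2% hematocrit, 0.1% parasitemia final) are added, and plates sit one parasite generation at 37 C in 5% CO2. Detection reagent is then added and luminescence measured.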
Shiga toxin inh – A qHTS for Small Molecule Inhibitors of Shiga Toxin; Vero cells, Shiga toxin protein synthesis inhibition reporter; inhibition, % at 38.7 µM; hit rate 9.2% among 290,000; in the data active = inhibition mostly above about 28%, no sharp cut-off; inactive = mostly below about 43%; note: 0% is about no effect
Sm TGR block – qHTS Assay for the Inhibitors of Schistosoma Mansoni Peroxiredoxins | Schistosoma mansoni thioredoxin glutathione reductase (TGR), Q962Y6 | purified TGR, DTNB reduction, TNB absorbance 405 nm | Potency, µM (doses to about 114 µM), for the others: at the top dose activity change, negative = inhibition, most hits filed as inhibitors | hit rate 3% among 360,000; note: potency is the fitted concentration of half-maximal effect; % is set by controls: 0 for no effect and ±100 for the full control effect; nearly all actives have a fitted effect of over 60% in size
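First, TGR (20 nM dispensed) and NADPH were mixed with compound. Second, a 15 min room-temperature incubation followed. Third, further NADPH and then DTNB were added to start the reaction. Finally, TNB absorbance was monitored kinetically.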
CHX counter – Cycloheximide Counterscreen for Small Molecule Inhibitors of Shiga Toxin; cell reporter, cycloheximide protein synthesis inhibition counterscreen; max response, %; hit rate 12% among 300,000; AID 2314, 2010; in the data active = max response mostly above about 13%, no sharp cut-off; inactive = mostly below about 14%; note: read at 38.3 µM for the half of the compounds with a filed dose; 0% is about no effect
NS1 function inh – qHTS Assay for Inhibitors of Influenza NS1 Protein Function; Potency, µM (top dose mostly 46.1 µM), for inactives: top-dose activity, positive = more growth; hit rate 0.4% among 270,000; calls by dose curve; note: potency is the fitted concentration of half-maximal effect; actives are rising curves; nearly all actives have a fitted effect of over 50% in size
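OD600 was taken as the measure of yeast growth restored by compound in an NS1-expressing S. cerevisiae strain. Cells had been washed out of glucose medium and diluted 1:100 into galactose -URA medium, pH 6.0.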
* = called active by the depositor; i = inactive; u = inconclusive; x = not tested or not shown. Unless noted, calls come from the whole dose curve; as a rule, active = well fitted curve in the direction sought with a large enough effect; inconclusive = small, poorly fitted or top-dose-only effect, or another doubt; inactive = no such curve, though single readings can be large; an effect the other way counts as inactive or inconclusive.

SMILES	Pf growth 96h	Pf growth 48h	Shiga toxin inh	Sm TGR block	CHX counter	NS1 function inh
Oc1ccc2c(c1)C1CCCC1(N1CCOCC1)O2 (stereo not drawn)	u	13%	10	28µM*	9	16%
Cc1ccc2cc(CN(Cc3ccc4c(c3)OCO4)Cc3nnnn3Cc3ccco3)c(=O)[nH]c2c1	4%	u	23	u	-11	13%
CCOc1ccc(/C=C2/Sc3ccc(C(=O)NCC4CCCO4)cc3N(C)C2=O)cc1OC (stereo not drawn)	13µM*	8.3µM*	-6	u	13	8%
COc1ccc(C(=O)Nc2ccc(Cl)cc2F)cc1S(=O)(=O)N1CCCC1	9.3µM*	12µM*	x	-3%	x	x
Cc1cc(C)cc(NC(=O)C2CCN(C(=O)c3cnn(-c4ccccc4)c3-n3cccc3)CC2)c1	x	x	x	3%	x	x
COCCNC(=O)C1CCN(Cc2cc3ccccc3n2Cc2ccc(C)cc2)CC1	x	x	x	9%	x	x
CCN(CC)S(=O)(=O)c1ccc2c(c1)N(CC(=O)N1CCN(c3cccc(C(F)(F)F)c3)CC1)C(=O)CO2	x	x	x	1%	x	x
Cc1cccc(C(=O)N2CCc3cc(CNC(=O)COc4ccc(Cl)cc4)ccc32)c1	x	x	x	3%	x	x
CN1C2CCC1/C(=C/c1cccn1C)C(=O)/C2=C\c1cccn1C	-2%	-17%	-19	35µM*	-5	14%
COc1cc(OC)c(C2Nc3c(C)cccc3-c3cc(C)nn32)cc1OC (stereo not drawn)	x	x	x	8%	x	x
Cn1cc(C(=O)N/N=C/c2c(O)ccc3ccccc23)ccc1=O	28%	2.6µM*	8	-4%	-1	x
COc1ccc(C(=O)Nc2cc(Cl)ccc2Cl)c(OC)n1	21%	14%	21	6%	18*	-1%
CCCc1ccc(-c2cc(C(=O)NC3=NCCS3)c3ccccc3n2)cc1	151%	175%	24*	-3%	19*	1%
CC(C)N1CCN(Cc2ccccc2-c2ccco2)CC1CCO (stereo not drawn)	u	-6%	-4	0%	-3	5%
O=C(CSc1ccccc1)NCc1ccc2c(c1)CCN2C(=O)c1ccccc1	x	x	x	4%	x	x
CCOC(=O)c1cccc(NC(=O)CC2C(=O)N(c3ccc(F)cc3)C(=O)N2C(C)C)c1 (stereo not drawn)	x	x	x	2%	x	x
Cc1cn(S(=O)(=O)c2ccc(F)c(Cl)c2)cn1	x	x	x	-4%	x	x
Cc1cc(/C=C2\C(=N)N3N=CSC3=NC2=O)c(C)n1Cc1ccccc1	52%	5%	52	-16%	14*	4%
O=C(NCCc1ccc(F)cc1)c1ccc(NS(=O)(=O)c2ccc3[nH]c(=O)[nH]c3c2)cc1	u	-6%	x	5%	x	x
O=C(C1CC1)N1CCN(c2nc3c(F)cc(F)cc3s2)CC1	x	x	x	0%	x	x
COc1cc(/C=C/C(=O)N2CCN(CC(O)COc3ccccc3)CC2)cc(OC)c1OC (stereo not drawn)	4.1µM*	u	-14	-27%	-3	-7%
O=C(CCc1nnc(CCCCc2ccccc2)o1)N1CCN(CCO)CC1	7%	9%	10	-5%	-3	4%
O=C(CSc1ccc(-c2ccccn2)nn1)Nc1cccc(F)c1	u	-24%	32*	1%	42*	-105%
CCc1ccc(S(=O)(=O)Nc2cc3c(cc2C)n(C)c(=O)n3C)cc1	u	-30%	-4	-17%	-2	-23%
Cc1csc(NC(=O)c2ccccc2)n1	u	216%	x	-29%	43*	-9%
SMILES	Pf growth 96h	Pf growth 48h	Shiga toxin inh	Sm TGR block	CHX counter	NS1 function inh
Cc1cccc(NC(=O)Nc2ccccc2)n1	87%	72%	43*	1%	23*	-2%
COc1cc(OC)c(-c2nn3c(-c4ccco4)nnc3s2)cc1OC	8%	10µM*	9	11µM*	-4	-44%
O=[N+]([O-])c1ccc(/C([O-])=C(/C(=S)NCc2ccco2)[n+]2ccccc2)cc1	7%	23%	1	22µM*	-3	x
CCOC(=O)C1=C(CC)NC2=C(C(=O)CCC2)C1c1ccc(OC)c(OC)c1 (stereo not drawn)	x	7.4µM*	14	6%	-2	-2%
O=C(Cc1ccccc1)NCCC1=CCCCC1	u	43%	13	0%	-1	-4%
Cc1nnc(OCc2nc3ccccc3n2C)c2ccccc12	13%	50%	68*	-1%	33*	-3%
N/C(=N\OC(=O)CC1CCCCC1)c1ccncc1	u	17%	58*	0%	17*	1%
CC(NC(=O)CN(C)CC(=O)Nc1cccc(F)c1)c1ccccc1 (stereo not drawn)	-28%	4%	x	-16%	x	x
O=C(Nc1c(Cl)ccc2nsnc12)c1ccc([N+](=O)[O-])o1	u	u	51*	u	41*	-18%
COc1ccc(NC(=O)Cn2ncc3c2-c2ccccc2OC3)cc1Cl	x	x	x	5%	x	x
COc1ccc(-n2c(/C=C/c3cccc4ccccc34)nc3ccccc3c2=O)cc1OC	x	x	x	1%	x	x
CCOC(=O)c1[nH]c2ccccc2c1NC(=O)c1ccc(C)c(C)c1	x	x	x	13%	x	x
COC(=O)c1ccc(COc2ccc(C(=O)c3ccccc3)cc2)o1	33%	19%	2	6%	1	2%
Cc1ccccc1-c1nnc(-c2cccs2)o1	-28%	78%	85*	25%	58*	-15%
O=C1CCC(C(=O)N2CCCC(C(=O)c3ccc4c5c(cccc35)CC4)C2)=NN1 (stereo not drawn)	u	20%	20	74%	16	4%
COCCNC(=O)CN1N=C(c2ccc(C)cc2)CCC1=O	7%	26%	-10	2%	1	0%
Cc1occc1C(=O)N/N=C/c1c(O)ccc2ccccc12	0%	2.6µM*	90*	-17%	36*	-1%
CCCc1c(NC(=O)Nc2ccc(F)cc2)cnn1-c1ccccc1	u	u	45*	11%	23*	-1%
Cc1nnc(NC(=O)CCNC(=O)c2ccccc2Cl)s1	-1%	-17%	-15	0%	-2	x
CCc1cccc(NC(=O)CSc2nc3c(c(=O)[nH]2)CCCC3)c1	8.3µM*	-9%	-8	-9%	-5	8%
Cc1ccc(-c2c(C)n([O-])c3c([n+]2=O)CCCCC3)o1	100%	42%	12	1%	-4	5%
O=c1c(-c2nnc(SCc3ccc(Cl)cc3)o2)cccn1Cc1ccccc1	13µM*	u	-8	6%	-1	-17%
CCOC(=O)C(NC(=O)c1ccccc1F)(Nc1cc(C)on1)C(F)(F)F (stereo not drawn)	u	10%	-9	-18%	-1	-7%

Assay outcomes from PubChem.
